Common to all, as to assay: protein-binding microarray (PBM); PBM: ~300 nM protein, 6 mM HEPES pH 7.8, 80 mM KCl, 0.5 mM EDTA, 0.5 mM EGTA, 6% glycerol, 35 ng/ul poly-dIdC, 1% milk, 1 h, room temperature; Ap Aiptasia and Nv Nematostella (sea anemones) / Co Capsaspora / Aq Amphimedon (sponge) / Dm Drosophila / Hu human; RHD is the Rel homology domain; high values mean tight binding
Details in all cases: dsDNA, one strand shown

One assay concerns the target T1, GST-Ap-NF-kB RHD (Exaiptasia pallida (Aiptasia), UniProt A0A913YAJ5 2-422).
T1 sequence: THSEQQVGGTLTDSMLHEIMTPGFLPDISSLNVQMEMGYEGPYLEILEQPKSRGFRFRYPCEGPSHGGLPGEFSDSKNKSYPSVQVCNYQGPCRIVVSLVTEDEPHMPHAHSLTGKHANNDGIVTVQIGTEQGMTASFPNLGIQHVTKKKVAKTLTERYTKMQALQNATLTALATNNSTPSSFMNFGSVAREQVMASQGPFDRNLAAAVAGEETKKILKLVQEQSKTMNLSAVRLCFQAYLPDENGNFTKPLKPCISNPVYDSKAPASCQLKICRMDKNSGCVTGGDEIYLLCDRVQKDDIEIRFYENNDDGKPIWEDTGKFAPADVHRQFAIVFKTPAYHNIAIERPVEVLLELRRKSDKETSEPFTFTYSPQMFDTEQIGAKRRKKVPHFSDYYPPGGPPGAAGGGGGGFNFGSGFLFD

For assay [1], the target named is T2, GST-Nv-NF-kB (Cys allele) (Nematostella vectensis, UniProt E5G601 2-411).
T2 sequence: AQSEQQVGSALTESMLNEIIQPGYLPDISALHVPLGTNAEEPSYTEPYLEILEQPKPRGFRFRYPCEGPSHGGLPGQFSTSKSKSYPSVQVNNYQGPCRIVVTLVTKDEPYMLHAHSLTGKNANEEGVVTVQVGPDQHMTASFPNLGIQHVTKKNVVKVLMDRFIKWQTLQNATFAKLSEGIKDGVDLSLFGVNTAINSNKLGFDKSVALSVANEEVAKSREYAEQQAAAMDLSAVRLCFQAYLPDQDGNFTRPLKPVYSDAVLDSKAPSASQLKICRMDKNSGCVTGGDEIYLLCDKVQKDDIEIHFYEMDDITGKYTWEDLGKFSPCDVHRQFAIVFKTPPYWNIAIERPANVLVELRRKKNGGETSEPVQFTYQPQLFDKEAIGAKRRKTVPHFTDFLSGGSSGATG

Assay [2] addresses T3, GST-Nv-NF-kB (Ser allele) (Nematostella vectensis, UniProt A7UNT2 2-411).
T3 sequence: T2 sequence with Q21R, C66S, S207N, E215Q, V217A, E225K, A268E, D399E

The target in another assay is T4, GST-Co-NF-kB (Capsaspora owczarzaki, UniProt F1ARL5 200-546).
T4 sequence: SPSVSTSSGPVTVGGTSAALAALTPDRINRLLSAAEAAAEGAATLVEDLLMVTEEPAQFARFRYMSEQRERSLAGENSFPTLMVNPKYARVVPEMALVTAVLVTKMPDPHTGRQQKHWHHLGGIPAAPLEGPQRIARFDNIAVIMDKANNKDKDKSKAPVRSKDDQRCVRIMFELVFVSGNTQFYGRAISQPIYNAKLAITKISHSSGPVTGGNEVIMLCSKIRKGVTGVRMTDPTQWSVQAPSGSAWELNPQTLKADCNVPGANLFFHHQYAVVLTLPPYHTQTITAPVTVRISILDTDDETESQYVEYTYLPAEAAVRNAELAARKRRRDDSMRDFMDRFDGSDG

A further assay has as its target T5, GST-Dm-Relish (Drosophila melanogaster, UniProt Q94527 99-473).
T5 sequence: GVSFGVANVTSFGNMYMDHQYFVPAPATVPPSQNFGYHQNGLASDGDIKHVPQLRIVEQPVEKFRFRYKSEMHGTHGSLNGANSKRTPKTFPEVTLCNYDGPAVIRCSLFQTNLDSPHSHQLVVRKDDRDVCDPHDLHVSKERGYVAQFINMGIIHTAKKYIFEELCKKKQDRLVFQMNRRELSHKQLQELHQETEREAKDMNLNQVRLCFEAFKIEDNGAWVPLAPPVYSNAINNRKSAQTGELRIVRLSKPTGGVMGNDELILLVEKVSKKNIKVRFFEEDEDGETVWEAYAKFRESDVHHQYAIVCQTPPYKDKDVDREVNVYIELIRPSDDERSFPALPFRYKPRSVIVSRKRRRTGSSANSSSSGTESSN

A further assay deals with T6, GST-Aq-NF-kB (Amphimedon queenslandica, UniProt A9Y5G7 2-389).
T6 sequence: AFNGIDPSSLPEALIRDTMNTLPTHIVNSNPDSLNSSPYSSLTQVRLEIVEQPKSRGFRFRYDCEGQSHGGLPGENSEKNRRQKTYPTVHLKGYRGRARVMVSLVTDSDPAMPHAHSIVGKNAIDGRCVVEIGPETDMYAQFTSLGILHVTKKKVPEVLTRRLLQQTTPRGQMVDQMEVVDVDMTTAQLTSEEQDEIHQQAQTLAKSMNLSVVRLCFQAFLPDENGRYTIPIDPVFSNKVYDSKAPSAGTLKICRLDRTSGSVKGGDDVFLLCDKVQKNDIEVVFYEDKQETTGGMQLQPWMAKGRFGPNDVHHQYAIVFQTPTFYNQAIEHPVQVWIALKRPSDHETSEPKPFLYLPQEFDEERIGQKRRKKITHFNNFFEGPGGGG

The target in another assay is GST-Hu-p50 (Homo sapiens, UniProt P19838 7-356).
Sequence of GST-Hu-p50 (P19838 7-356): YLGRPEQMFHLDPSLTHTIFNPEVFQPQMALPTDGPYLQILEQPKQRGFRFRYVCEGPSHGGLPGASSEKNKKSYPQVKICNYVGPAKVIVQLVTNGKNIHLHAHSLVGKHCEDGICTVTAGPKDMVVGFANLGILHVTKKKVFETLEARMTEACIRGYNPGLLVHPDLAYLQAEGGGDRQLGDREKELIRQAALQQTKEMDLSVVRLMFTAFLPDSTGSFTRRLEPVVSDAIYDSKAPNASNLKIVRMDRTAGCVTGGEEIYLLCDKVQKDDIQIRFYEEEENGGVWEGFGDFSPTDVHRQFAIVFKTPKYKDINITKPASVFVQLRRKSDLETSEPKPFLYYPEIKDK

Residue numbers refer to the chain shown, from its start.

In the case of “CCGATTAACATCAATTTTTCCCCTGATGTTAATCGGGTCTTGATTCGCTTGACGCTGCTG”, the binding signal in the assay with GST-Ap-NF-kB RHD came to 7 z-score; in assay [1], 8.62 z-score; in assay [2], 11.5 z-score; in the assay with GST-Co-NF-kB, 11.2 z-score; in the assay with GST-Dm-Relish, 5.15 z-score; with GST-Aq-NF-kB, 5.96 z-score. Besides, in the assay with GST-Hu-p50, the binding signal is 6.59 z-score.
Turning to “CCGATTAACATCAGGATTCCCCCTGATGTTAATCGGGTCTTGATTCGCTTGACGCTGCTG”, the binding signal stood at 11.3 z-score with GST-Ap-NF-kB RHD; 10.5 z-score in assay [1]; 9.81 z-score in assay [2]; 8.01 z-score in the assay with GST-Co-NF-kB; 10.2 z-score with GST-Dm-Relish; 8.67 z-score in the assay with GST-Aq-NF-kB. The sequence further displayed a binding signal with GST-Hu-p50 of 7.26 z-score.
For “CCGATTAACATCAAGGGGGTACCTGATGTTAATCGGGTCTTGATTCGCTTGACGCTGCTG”, the binding signal worked out at 5.62 z-score in the assay with GST-Ap-NF-kB RHD; 3.48 z-score in assay [1]; 4.15 z-score in assay [2]; 2.65 z-score in the assay with GST-Co-NF-kB; 3.15 z-score with GST-Dm-Relish; 3.5 z-score with GST-Aq-NF-kB. In the assay with GST-Hu-p50, this sequence gave a binding signal of 3.89 z-score.
With “CCGATTAACATCAGGCATCCCCATGATGTTAATCGGGTCTTGATTCGCTTGACGCTGCTG”, the binding signal in the assay with GST-Ap-NF-kB RHD stood at 3.84 z-score; in assay [1], 2.84 z-score; in assay [2] it was 3.73 z-score; with GST-Co-NF-kB, 1.82 z-score; with GST-Dm-Relish it was 3.01 z-score; with GST-Aq-NF-kB, 2.63 z-score. The same sequence yielded a binding signal with GST-Hu-p50 of 2.9 z-score.
With “CCGATTAACATCAAAAATTCCCTTGATGTTAATCGGGTCTTGATTCGCTTGACGCTGCTG”, the binding signal turned out to be 6.05 z-score with GST-Ap-NF-kB RHD; 9.28 z-score in assay [1]; 8.71 z-score in assay [2]; 4.19 z-score with GST-Co-NF-kB; 7.19 z-score with GST-Dm-Relish; 7.62 z-score with GST-Aq-NF-kB. In the assay with GST-Hu-p50, this sequence came in with a binding signal of 6.22 z-score.
With “CCGATTAACATCAGAAAACCCCCTGATGTTAATCGGGTCTTGATTCGCTTGACGCTGCTG”, the binding signal with GST-Ap-NF-kB RHD was 10.8 z-score; in assay [1], 10 z-score; in assay [2], 11 z-score; in the assay with GST-Co-NF-kB, 4.05 z-score; with GST-Dm-Relish it was 10 z-score; with GST-Aq-NF-kB, 8.84 z-score. In the assay with GST-Hu-p50, this sequence came in with a binding signal of 8.24 z-score.
As to “CCGATTAACATCAGGCTTTCCCCTGATGTTAATCGGGTCTTGATTCGCTTGACGCTGCTG”, the binding signal with GST-Ap-NF-kB RHD is 6.49 z-score; in assay [1] it was 7.29 z-score; in assay [2] it was 7.71 z-score; in the assay with GST-Co-NF-kB, 4.87 z-score; with GST-Dm-Relish, 7.38 z-score; with GST-Aq-NF-kB, 7.22 z-score. Moreover, in the assay with GST-Hu-p50, the binding signal was 4.79 z-score.
On to “CCGATTAACATCAAAATTTACCCTGATGTTAATCGGGTCTTGATTCGCTTGACGCTGCTG”, for which the binding signal with GST-Ap-NF-kB RHD is 3.17 z-score; in assay [1], 5.04 z-score; in assay [2], 6.15 z-score; in the assay with GST-Co-NF-kB it was 4.27 z-score; in the assay with GST-Dm-Relish, 4.47 z-score; with GST-Aq-NF-kB, 5.23 z-score. The same sequence showed a binding signal in the assay with GST-Hu-p50 of 4.09 z-score.
“CCGATTAACATCAAGAACTTCCCTGATGTTAATCGGGTCTTGATTCGCTTGACGCTGCTG”: the binding signal with GST-Ap-NF-kB RHD was 3.37 z-score; in assay [1], 3.73 z-score; in assay [2], 3.72 z-score; in the assay with GST-Co-NF-kB, 2.1 z-score; with GST-Dm-Relish, 2.86 z-score; with GST-Aq-NF-kB, 4.6 z-score. Further, in the assay with GST-Hu-p50, the binding signal is 2.19 z-score.
On to “CCGATTAACATCAAGCATTCCCCTGATGTTAATCGGGTCTTGATTCGCTTGACGCTGCTG”, for which the binding signal with GST-Ap-NF-kB RHD is 6.61 z-score; in assay [1] it was 7.73 z-score; in assay [2], 8.37 z-score; in the assay with GST-Co-NF-kB, 5.48 z-score; with GST-Dm-Relish it was 4.42 z-score; with GST-Aq-NF-kB, 5.38 z-score. The sequence also displayed a binding signal with GST-Hu-p50 of 5.38 z-score.
Consider “CCGATTAACATCAGGGGGATCTATGATGTTAATCGGGTCTTGATTCGCTTGACGCTGCTG”, for which the binding signal with GST-Ap-NF-kB RHD was 6.31 z-score; in assay [1], 5.52 z-score; in assay [2], 6.98 z-score; with GST-Co-NF-kB it was 4.28 z-score; with GST-Dm-Relish it was 5.1 z-score; in the assay with GST-Aq-NF-kB, 4.5 z-score. In addition, the binding signal with GST-Hu-p50 turned out to be 5.83 z-score.
As to “CCGATTAACATCACAGAATCCCCTGATGTTAATCGGGTCTTGATTCGCTTGACGCTGCTG”, the binding signal came to 8.13 z-score in the assay with GST-Ap-NF-kB RHD; 8.87 z-score in assay [1]; 11.1 z-score in assay [2]; 3.42 z-score with GST-Co-NF-kB; 7.58 z-score with GST-Dm-Relish; 6.21 z-score with GST-Aq-NF-kB. The binding signal with GST-Hu-p50 was determined as 6.89 z-score.

Source of the values: paper PMC5700166.
